Paper PMC5540273 (PLoS ONE, 2017)

Columns and labels:
Conditions in all cases: concentration: 1 μM, replicates: in singlicate; n = 1
[1] = system: NEK11
[2] = system: NEK1
[3] = system: NEK2
[4] = system: NEK3
[5] = system: NEK4
[6] = system: NEK5
[7] = system: NEK6
[8] = system: NEK7
[9] = system: NEK9
[10] = system: T1, NIK
T1 construct: gene MAP3K14
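Further: KINOMEscan kinase panel screen.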

Structure (SMILES) | %Inh [1] | %Inh [2] | %Inh [3] | %Inh [4] | %Inh [5] | %Inh [6] | %Inh [7] | %Inh [8] | %Inh [9] | %Inh [10]
O=C(Nc1cccc(-c2nn3ccccc3c2-c2ccnc(Nc3cccc(C(F)(F)F)c3)n2)c1)c1c(F)cccc1F [GSK292658] | 0% | 0% | 8% | 0% | 0% | 0% | 0% | 4% | 16% | 0%
COc1ccc(Nc2nccc(N3CCC(NC(=O)Nc4cccc(OC)c4)C3)n2)cc1 (stereo not shown) [GSK1379742] | 0% | 0% | 17% | 0% | 0% | 3% | 0% | 0% | 2% | 7%
CN(c1ccc(NC(=O)Nc2cc(C(F)(F)F)ccc2F)cc1)c1ccnc(Nc2ccc(S(N)(=O)=O)cc2)n1 [GW809893] | 0% | 100% | 0% | 15% | 26% | 31% | 20% | 0% | 37% | 38%
CC(=O)Nc1nc2cnc(Nc3cc(NC(=O)c4cccc(C5(C#N)CC5)c4Cl)ccc3C)nc2s1 | 0% | 0% | 0% | 18% | 10% | 0% | 4% | 7% | 14% | 0%
CN1CCN(CCCNc2nccc(-c3c(-c4ccc(F)cc4)nn4cc(C(F)(F)F)ccc34)n2)CC1 [GW621581] | 14% | 0% | 14% | 0% | 0% | 0% | 0% | 11% | 0% | 18%
CNC(=O)c1ccccc1Nc1nc(Nc2ccc(N3CCOCC3)cc2)ncc1Cl.Cl [GSK1576028] | 85% | 86% | 89% | 93.3% | 65% | 100% | 98.6% | 98% | 97.7% | 36%
O=C(Nc1cccc(-c2nn3ccccc3c2-c2ccnc(Nc3cccc(F)c3)n2)c1)c1c(F)ccc(F)c1Cl [GSK357952] | 6% | 0% | 20% | 0% | 6% | 0% | 0% | 6% | 19% | 36%
CCc1ccc(-c2ccc3c(c2)-c2c(cnn2C)S(=O)(=O)N3C)cc1 | 0% | 0% | 5% | 0% | 0% | 0% | 0% | 0% | 0% | 0%
O=C(Nc1cccc(Oc2ccc3nc(NC(=O)C4CC4)cn3n2)c1)c1ccccc1C(F)(F)F | 0% | 9% | 12% | 26% | 0% | 9% | 0% | 0% | 0% | 0%
Oc1cc(Nc2ccnc3cc(I)ccc23)ccc1F [GW552771] | 0% | 0% | 0% | 1% | 38% | 0% | 0% | 0% | 0% | 0%
COC(=O)Nc1nc2ccc(Oc3ccc(NC(=O)Nc4cc(C(F)(F)F)ccc4F)cc3)cc2n1C.Cl [GW692089] | 25% | 0% | 0% | 0% | 0% | 0% | 0% | 0% | 0% | 27%
COc1cc(Nc2nccc(N3CCC(NC(=O)c4cc5ccccc5s4)C3)n2)cc(OC)c1OC (stereo not shown) [GSK1379760] | 0% | 35% | 26% | 11% | 13% | 99.5% | 27% | 37% | 31% | 4%
COc1ccc(CNC(=O)NC2CCN(c3ccnc(Nc4ccc(F)cc4)n3)CC2)cc1 [GSK1379788] | 2% | 0% | 0% | 12% | 0% | 13% | 0% | 0% | 0% | 12%
Nc1ncc(-c2cccnc2)c2scc(-c3ccc4c(c3)CCN4C(=O)Cc3ccccc3)c12 [GSK683281] | 44% | 0% | 70% | 1% | 17% | 22% | 8% | 19% | 28% | 4%
COc1ccc(Nc2nccc(NCCNC(=O)c3cc4ccccc4s3)n2)cc1 [GSK1379896] | 3% | 0% | 22% | 0% | 14% | 13% | 0% | 0% | 21% | 7%
C[C@@H]1CC[C@@H](C(=O)Nc2ccccc2)CN1c1cc(-c2ccc3c(N)n[nH]c3c2)nc(N)n1 [GSK2286062] | 0% | 1% | 0% | 4% | 0% | 7% | 0% | 0% | 8% | 0%
COc1cc(Nc2nccc(-c3c(-c4cccc(NC(=O)c5c(F)cccc5F)c4)nn4ncccc34)n2)cc(OC)c1OC [GSK327238] | 0% | 0% | 92.7% | 0% | 12% | 58% | 17% | 18% | 41% | 13%
Cc1ccc(C(=O)Nc2ccc(Nc3ccnc4cc(-c5nccs5)ccc34)cc2O)cc1.Cl [GW494702] | 40% | 0% | 0% | 0% | 3% | 0% | 0% | 0% | 0% | 12%
Cc1ccc(F)c(C(=O)Nc2cccc(-c3nn4ccccc4c3-c3ccnc(Nc4cccc(F)c4)n3)c2)c1F [GSK361061] | 0% | 0% | 0% | 8% | 18% | 12% | 9% | 14% | 16% | 5%

Structure (SMILES) | %Inh [1] | %Inh [2] | %Inh [3] | %Inh [4] | %Inh [5] | %Inh [6] | %Inh [7] | %Inh [8] | %Inh [9] | %Inh [10]
O=C(Nc1n[nH]c2nc(-c3ccc(O)cc3)ccc12)C1CC1 [SB-710363] | 0% | 0% | 3% | 17% | 2% | 0% | 0% | 12% | 0% | 2%
Nc1ncc(-c2ccc3nccc(-c4ccncc4)c3c2)cc1S(=O)(=O)N1CCOCC1 [GSK1627798] | 0% | 0% | 12% | 0% | 5% | 0% | 0% | 0% | 2% | 0%
Nc1ncnc2c1nc(-c1ccccc1)n2-c1ccccc1 [SKF-97293] | 30% | 23% | 0% | 2% | 26% | 0% | 15% | 6% | 0% | 34%
COCCOCCOc1cc2ncc3c4ccc(C#N)cc4[nH]c3c2cc1OC | 0% | 0% | 53% | 33% | 0% | 0% | 0% | 15% | 7% | 65%
NCCCC(NC(=O)c1cc(Br)c(-c2ccnc3[nH]ccc23)s1)c1ccccc1.O=C(O)C(F)(F)F.O=C(O)C(F)(F)F (stereo not shown) [GSK1287544] | 0% | 74% | 9% | 0% | 9% | 88% | 16% | 0% | 17% | 16%
CC(=O)N1CCN(c2ccc(Nc3nccc(-c4sc(C(C)C)nc4-c4cccc(NS(=O)(=O)c5cccc(Cl)c5)c4)n3)cn2)CC1 [GSK1660437] | 90% | 0% | 42% | 0% | 6% | 2% | 32% | 73% | 85% | 17%
COc1cc(Nc2ncc3c(C)nc(-c4cc5ccccc5[nH]4)n3n2)cc(OC)c1OC [GW869516] | 86% | 16% | 70% | 89% | 41% | 99% | 99.6% | 99.7% | 90% | 0%
Cl.Cl.NCC(NC(=O)c1cc(-c2ccccc2)c(-c2ccnc3[nH]ccc23)s1)c1ccccc1 (stereo not shown) [GSK1321561] | 6% | 0% | 8% | 0% | 0% | 6% | 0% | 0% | 13% | 17%
Cc1occc1-c1ncc(OC[C@@H](N)Cc2c[nH]c3ccccc23)cc1-c1ccc2[nH]nc(C)c2c1.O=C(O)C(F)(F)F [GSK682037] | 0% | 24% | 0% | 0% | 0% | 24% | 0% | 0% | 8% | 78%
CN1CCN(Cc2cccc(-c3ccc4c(Nc5ccc(Oc6ccccc6)cc5)ccnc4c3)c2)CC1 [GW578342] | 28% | 0% | 0% | 3% | 0% | 0% | 0% | 0% | 16% | 24%
Cn1cc(-c2ccc3c(c2)CCN3C(=O)Cc2cccc(Cl)c2)c2c(N)ncnc21 [GSK2606590] | 0% | 26% | 66% | 1% | 22% | 32% | 11% | 0% | 18% | 23%
COc1cccc(NC(=O)NC2CCN(c3ccnc(Nc4cc(OC)c(OC)c(OC)c4)n3)C2)c1 (stereo not shown) [GSK1379763] | 0% | 65% | 21% | 33% | 5% | 100% | 16% | 52% | 40% | 6%
c1ccc(Oc2ccc(Nc3ccnc4cc(-c5ccc(CNCCN6CCOCC6)o5)ccc34)cc2)nc1 [GW567145] | 45% | 0% | 0% | 0% | 0% | 0% | 0% | 0% | 13% | 28%
COc1cc(Nc2nccc(N3CCC(NC(=O)Nc4cccc(C(C)=O)c4)C3)n2)cc(OC)c1OC (stereo not shown) [GSK1379753] | 0% | 58% | 43% | 41% | 30% | 100% | 1% | 45% | 27% | 5%
c1ccc(-c2n[nH]cc2Nc2ccnc3ccccc23)nc1 [GW694077] | 0% | 7% | 99.1% | 3% | 0% | 6% | 0% | 0% | 41% | 19%
O=C(NC1CCN(c2ccnc(Nc3ccc(F)cc3)n2)C1)c1cc2ccccc2s1 (stereo not shown) [GSK1379716] | 20% | 0% | 8% | 9% | 0% | 13% | 3% | 0% | 17% | 42%
c1ccc(-c2cnc3nccnn23)cc1 [AH20685] | 0% | 0% | 0% | 0% | 16% | 0% | 0% | 0% | 0% | 0%
Cl.NC(=O)c1cccc(Nc2nccc(Nc3ccc(Oc4c(Cl)cccc4Cl)c(Cl)c3)n2)c1 [GW659009] | 0% | 0% | 1% | 87% | 3% | 26% | 86% | 5% | 6% | 14%
